# From ChEMBL document CHEMBL3988442, “University of Dundee, Small-Polar-MMV Screening Library” (2021)
# Among all 66,000 compounds or so, about 960 (1.5%) showed an effect of 50% or more. For the sample, strong results were picked, then their nearest neighbours and some compounds at random.
# Test system: Trypanosoma brucei
# Assay: Trypanosoma brucei 72 hour study
# Format: functional, organism-based
# Design: scale not given: in the data most compounds retested in dose-response had high values
smiles,measurement,setting,value
CC1(C)CC(N(Cc2ccccc2)Cc2ncc[nH]2)CC(C)(C)N1.O=C(O)CC(O)(CC(=O)O)C(=O)O,Percent Effect,"30.3 µM, […]",10.45%
CCN1CCN(C)C2(CCN(Cc3ccsc3)CC2)C1=O.O=C(O)C(F)(F)F.O=C(O)C(F)(F)F,Percent Effect,"30.3 µM, […]",-66.4%
O=C(O)C(F)(F)F.O=C1COC2(CCN(Cc3ccoc3)CC2)CN1,Percent Effect,"30 µM, 30.03 µM",-33.82%
O=C(O)C(F)(F)F.O=C(c1cnccn1)N1CCCC2(CCN(c3ncccn3)C2)C1 (stereo unspecified),Percent Effect,"30 µM, 30.03 µM",-0.826%
CC(=O)N1CCN(S(=O)(=O)c2ccc(C)c(F)c2)CC1,Percent Effect,"30 µM, 30.03 µM",0.5413%
c1ccc2c(c1)CCN(c1nc(N3CCOCC3)c3nn[nH]c3n1)C2,Percent Effect,"30.3 µM, […]",-17%
Cc1nc(CO[C@@H]2CN(Cc3ccsc3)[C@@H]3COC[C@@H]32)cs1.O=C(O)C(F)(F)F,Percent Effect,"30 µM, 30.03 µM",-15.95%
CC(C)COCCC(=O)NCc1cn2cc(Br)ccc2n1,Percent Effect,"30 µM, 30.03 µM",-7.155%
CCOCCOC(C)C(=O)NCc1cn2cc(Br)ccc2n1 (stereo unspecified),Percent Effect,"30 µM, 30.03 µM",14.67%
CCOCCCC(=O)NCc1cn2cc(Br)ccc2n1,Percent Effect,"30 µM, 30.03 µM",54.92%
OC1(CNCCCN2CCCc3ccccc32)CNCCOC1 (stereo unspecified),Percent Effect,"30.3 µM, […]",12.14%
OC1(CNCCN2CCCc3ccccc32)CCNC1 (stereo unspecified),Percent Effect,"30.3 µM, […]",6.012%
OC1(CNCCCN2CCc3ccccc32)CCNC1 (stereo unspecified),Percent Effect,"30.3 µM, […]",99.09%
Cl.O=C(CCn1c(C(F)(F)F)cc2cccnc21)N1CCOCC1,Percent Effect,"30.3 µM, […]",-52.3%
CN(CCOc1cccc(F)c1)Cc1nc2c(cnn2C)c(=O)[nH]1,Percent Effect,"30.3 µM, […]",-16.26%
Cc1cnc(NC(=O)c2csc(NCC(C)C)n2)s1,Percent Effect,"30 µM, 30.03 µM",4.824%
Cc1cc(O)c(OCC(=O)/N=c2\[nH]c(C)c(C)s2)cn1,Percent Effect,"30 µM, 30.03 µM",-31.23%
Cc1cs/c(=N/C(=O)c2csc(NCC(C)C)n2)[nH]1,Percent Effect,"30 µM, 30.03 µM",86.34%
Cc1[nH]/c(=N\C(=O)c2csc(NCC(C)C)n2)sc1C,Percent Effect,"30 µM, 30.03 µM",99.84%
Cc1cccc(NC(=O)c2csc(NCC(C)C)n2)n1,Percent Effect,"30 µM, 30.03 µM",-6.262%
CC(C)CNc1nc(C(=O)/N=c2\[nH]nc(C(C)(C)C)s2)cs1,Percent Effect,"30 µM, 30.03 µM",-9.789%
O=C(O)C(F)(F)F.O=C(c1cscn1)N1CC[C@@H]2[C@@H]1CCN2C1CCOCC1,Percent Effect,"30.3 µM, […]",-53.41%
O=C(O)C(F)(F)F.O=C(c1ccccn1)N1CCc2ncc(Cn3cccn3)n2CC1,Percent Effect,"30.3 µM, […]",-7.142%
Cc1ccc(S(=O)(=O)N2C[C@H]3C[C@H](NC(=O)c4cnn(C)c4)[C@H]3C2)cc1,Percent Effect,"30.3 µM, […]",-2.175%
COc1c(CNCc2cccc(Cn3ccnc3C)c2)c(C)nn1C.Cl,Percent Effect,"30.3 µM, […]",-2.374%
same,Percent Effect,"10 mM, 10 mM as filed; unlikely as a test dose",-46.4%
CC(C)c1nc2c(n1C)CCN(Cc1nc(-c3ccsc3)no1)C2,Percent Effect,"30 µM, 30.03 µM",59.36%
CC(C)c1nc2c(n1C)CCN(Cc1nc(-c3ccoc3)no1)C2,Percent Effect,"30.3 µM, […]",-0.2084%
Cn1c(C2CC2)nc2c1CCN(Cc1nc(-c3ccsc3)no1)C2,Percent Effect,"30.3 µM, […]",-7.992%
COc1ccc(CN(C)[C@@H]2COC[C@H]2c2ccc(F)cc2)c(OC)c1.O=C(O)CC(O)(CC(=O)O)C(=O)O,Percent Effect,"30.3 µM, […]",4.622%
Br.CCOc1ccc(N(CC(=O)c2ccccc2)C2=NCCCCC2)cc1,Percent Effect,"30 µM, 30.03 µM",25.81%
COc1ccccc1CN1C[C@@H]2CN(C(C)=O)CCO[C@@H]2C1.O=C(O)C(F)(F)F,Percent Effect,"30.3 µM, […]",-77.53%
CN(Cc1nc(N2CCCC2)ncc1-c1ccncc1)C(=O)C(C)(C)C.Cl,Percent Effect,"30.3 µM, […]",34.69%
Cc1ccc(OC2(C(=O)N(C)Cc3ccoc3)CCNCC2)cc1,Percent Effect,"30.3 µM, […]",91.09%
CN(Cc1ccncn1)C(=O)C1(Oc2ccc(Cl)cc2)CCNCC1,Percent Effect,"30.3 µM, […]",-35.89%
CN(Cc1ccoc1)C(=O)C1(Oc2ccc(Cl)cc2)CCNCC1,Percent Effect,"30.3 µM, […]",99.82%
O=C(N[C@@H]1CCCNC1)C1(Oc2ccc(Cl)cc2)CCNCC1,Percent Effect,"30 µM, 30.03 µM",-80.08%
CN(C)C(=O)C1(Oc2ccc(Cl)cc2)CCNCC1,Percent Effect,"30.3 µM, […]",-28.66%
Cc1ccc(OC2(C(=O)NC(C)Cc3ccncc3)CCNCC2)cc1 (stereo unspecified),Percent Effect,"30 µM, 30.03 µM",-4.697%
CC(C)CN1CCC2(CCN(Cc3ccsc3)CC2)C1=O,Percent Effect,"30.3 µM, […]",2.917%
CC(C)CNC(=O)N1CCC2(CC1)OC(C(N)=O)Cn1ccnc12.O=C(O)C(F)(F)F (stereo unspecified),Percent Effect,"30.3 µM, […]",-37.34%
COCC[C@]1(O)CCN(Cc2nnc(C)s2)C[C@H]1C,Percent Effect,"30.3 µM, […]",-14.31%
O=C(O)C(F)(F)F.O=C(c1cccnc1)N1CCCC2(COCCN(c3ccccc3)C2)C1 (stereo unspecified),Percent Effect,"30.3 µM, […]",-43.99%
Cc1ccc(CN2CC[C@@H](O)[C@@H]2Cc2cnn(C)c2)o1.O=C(O)C(F)(F)F,Percent Effect,"30.3 µM, […]",-387.9%
CNC(=O)C1(CCCc2ccncc2)CCCCN1.Cl (stereo unspecified),Percent Effect,"30.3 µM, […]",-5.403%
COCCOC1CCN(C(C(=O)O)c2ccc(OC)c(F)c2)CC1 (stereo unspecified),Percent Effect,"30.3 µM, […]",-2.66%
O=C(O)c1cc(/C=C/c2cccc3ccccc23)ncn1,Percent Effect,"30 µM, 30.03 µM",18.14%
Cn1ccnc1CN1CCC2(COCCN(Cc3ccsc3)C2)C1 (stereo unspecified),Percent Effect,"30 µM, 30.03 µM",61.78%
Cn1ccnc1CN1CCC2(CC1)COCCN(c1ncccn1)C2,Percent Effect,"30.3 µM, […]",7.51%
Cn1ccnc1CN1CCC2(COCCN(S(=O)(=O)C3CC3)C2)C1 (stereo unspecified),Percent Effect,"30.3 µM, […]",11.66%
Cc1noc(CN2C[C@H]3CC[C@@H]2CN(C2Cc4ccccc4C2)C3)n1,Percent Effect,"30 µM, 30.03 µM",16.7%
CC(=O)Nc1nc(C2CCN(C(=O)c3cccnc3)CC2)cs1,Percent Effect,"30 µM, 30.03 µM",31.28%
Cc1noc(C)c1CN1CCc2ncnc(-c3ccc(F)cc3)c2CC1.O=C(O)C(F)(F)F,Percent Effect,"30.3 µM, […]",-81.82%
CCS(=O)(=O)NCCNc1cc(-n2cccc2)ncn1,Percent Effect,"30.3 µM, […]",14.19%
Cc1ccc(S(=O)(=O)NCCNc2cc(-n3cccc3)ncn2)c(C)c1,Percent Effect,"30.3 µM, […]",53.4%
O=S(=O)(NCCNc1cc(-n2cccc2)ncn1)c1cccs1,Percent Effect,"30.3 µM, […]",16.28%
CNC(=O)CN1CCCC12CCN(C(=O)c1cccc(F)c1)CC2.O=C(O)C(F)(F)F,Percent Effect,"30.3 µM, […]",-1.054%
O=C(NCc1ccco1)[C@H]1C[C@@H]2CCN(c3nncs3)C[C@H]2O1.O=C(O)C(F)(F)F,Percent Effect,"30.3 µM, […]",-27.54%
COc1cc2nc(NCc3cc(C)on3)nc(N)c2cc1OC,Percent Effect,"30.3 µM, […]",-6.228%
COc1ccccc1NCC(=O)NCc1scnc1C,Percent Effect,"30 µM, 30.03 µM",-18.47%
COc1cc2nc(NCc3scnc3C)nc(N)c2cc1OC,Percent Effect,"30.3 µM, […]",86.68%
